# Measured values reported in ChEMBL document CHEMBL1961873, “Compounds: GSK PKIS; Assays: Nanosyn kinase panel” (2012).
# Key:
# [1] = target: Sphingosine kinase 1 (Homo sapiens) (UniProt Q9NYA1); details: at 1 µM;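 further: mean SPHK1 inhibition value reported from the GSK PKIS kinase panel screen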
# [2] = target: T1, Sphingosine kinase 2 (Homo sapiens) (UniProt Q9NRA0); details: at 0.1 µM
# T1 sequence (whole entry): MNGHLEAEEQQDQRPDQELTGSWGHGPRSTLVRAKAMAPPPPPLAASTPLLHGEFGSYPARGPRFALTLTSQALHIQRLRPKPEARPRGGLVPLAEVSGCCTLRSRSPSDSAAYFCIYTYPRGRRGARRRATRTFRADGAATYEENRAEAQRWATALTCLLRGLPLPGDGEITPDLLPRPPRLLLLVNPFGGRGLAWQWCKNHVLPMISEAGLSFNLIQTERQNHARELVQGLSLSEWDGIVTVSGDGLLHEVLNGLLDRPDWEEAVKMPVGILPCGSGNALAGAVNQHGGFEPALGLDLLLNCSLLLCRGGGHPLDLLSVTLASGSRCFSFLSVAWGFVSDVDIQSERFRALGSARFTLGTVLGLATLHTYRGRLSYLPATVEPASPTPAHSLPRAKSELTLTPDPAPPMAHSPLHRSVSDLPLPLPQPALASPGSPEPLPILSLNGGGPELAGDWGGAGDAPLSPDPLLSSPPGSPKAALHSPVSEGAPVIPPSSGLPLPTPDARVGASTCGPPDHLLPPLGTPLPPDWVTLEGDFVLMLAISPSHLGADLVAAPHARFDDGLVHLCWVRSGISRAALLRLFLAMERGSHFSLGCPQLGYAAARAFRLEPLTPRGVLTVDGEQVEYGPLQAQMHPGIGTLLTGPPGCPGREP
# [3] = target: T1, Sphingosine kinase 2 (Homo sapiens); details: at 1 µM
# [4] = target: Casein kinase II subunit alpha (Homo sapiens) (UniProt P68400); details: at 0.1 µM
# Chain of Casein kinase II subunit alpha (Homo sapiens) (P68400 whole entry, looked up): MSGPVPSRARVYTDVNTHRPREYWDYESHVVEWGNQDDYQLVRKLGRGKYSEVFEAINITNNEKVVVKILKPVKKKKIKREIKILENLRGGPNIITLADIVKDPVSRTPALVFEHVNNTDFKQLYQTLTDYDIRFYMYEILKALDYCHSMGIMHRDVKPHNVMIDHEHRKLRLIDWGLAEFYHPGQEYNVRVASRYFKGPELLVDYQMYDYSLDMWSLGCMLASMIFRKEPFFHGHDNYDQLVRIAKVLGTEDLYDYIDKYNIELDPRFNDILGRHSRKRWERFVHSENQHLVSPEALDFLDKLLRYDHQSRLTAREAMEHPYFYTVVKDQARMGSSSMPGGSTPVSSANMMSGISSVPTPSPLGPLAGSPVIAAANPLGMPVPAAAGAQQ
# [5] = target: Casein kinase II subunit alpha (Homo sapiens) (UniProt P68400); details: at 1 µM
# [6] = target: T2, Inhibitor of nuclear factor kappa-B kinase subunit alpha (Homo sapiens) (UniProt O15111); details: at 0.1 µM
# T2 sequence (whole entry): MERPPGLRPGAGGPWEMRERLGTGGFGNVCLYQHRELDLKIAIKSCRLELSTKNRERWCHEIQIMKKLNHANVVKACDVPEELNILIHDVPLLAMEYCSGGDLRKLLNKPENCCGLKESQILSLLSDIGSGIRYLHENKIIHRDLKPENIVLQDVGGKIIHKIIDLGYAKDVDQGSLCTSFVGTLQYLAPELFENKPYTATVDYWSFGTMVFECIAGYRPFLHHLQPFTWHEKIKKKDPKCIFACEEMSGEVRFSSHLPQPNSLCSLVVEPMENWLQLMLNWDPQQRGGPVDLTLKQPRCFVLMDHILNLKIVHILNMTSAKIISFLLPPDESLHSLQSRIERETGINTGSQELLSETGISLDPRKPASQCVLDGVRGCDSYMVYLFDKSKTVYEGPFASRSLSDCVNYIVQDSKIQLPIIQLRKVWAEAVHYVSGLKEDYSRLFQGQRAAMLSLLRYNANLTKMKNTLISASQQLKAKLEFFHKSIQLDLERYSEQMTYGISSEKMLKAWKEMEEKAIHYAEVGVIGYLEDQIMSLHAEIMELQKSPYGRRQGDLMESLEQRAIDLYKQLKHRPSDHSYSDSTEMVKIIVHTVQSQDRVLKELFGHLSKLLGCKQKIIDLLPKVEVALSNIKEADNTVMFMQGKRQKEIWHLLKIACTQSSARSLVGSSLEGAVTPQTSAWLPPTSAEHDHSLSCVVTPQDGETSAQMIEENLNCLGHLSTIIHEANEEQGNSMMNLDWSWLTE
# [7] = target: T2, Inhibitor of nuclear factor kappa-B kinase subunit alpha (Homo sapiens); details: at 1 µM
# [8] = target: T3, Inhibitor of nuclear factor kappa-B kinase subunit beta (Homo sapiens) (UniProt O14920); details: at 0.1 µM
# T3 sequence (whole entry): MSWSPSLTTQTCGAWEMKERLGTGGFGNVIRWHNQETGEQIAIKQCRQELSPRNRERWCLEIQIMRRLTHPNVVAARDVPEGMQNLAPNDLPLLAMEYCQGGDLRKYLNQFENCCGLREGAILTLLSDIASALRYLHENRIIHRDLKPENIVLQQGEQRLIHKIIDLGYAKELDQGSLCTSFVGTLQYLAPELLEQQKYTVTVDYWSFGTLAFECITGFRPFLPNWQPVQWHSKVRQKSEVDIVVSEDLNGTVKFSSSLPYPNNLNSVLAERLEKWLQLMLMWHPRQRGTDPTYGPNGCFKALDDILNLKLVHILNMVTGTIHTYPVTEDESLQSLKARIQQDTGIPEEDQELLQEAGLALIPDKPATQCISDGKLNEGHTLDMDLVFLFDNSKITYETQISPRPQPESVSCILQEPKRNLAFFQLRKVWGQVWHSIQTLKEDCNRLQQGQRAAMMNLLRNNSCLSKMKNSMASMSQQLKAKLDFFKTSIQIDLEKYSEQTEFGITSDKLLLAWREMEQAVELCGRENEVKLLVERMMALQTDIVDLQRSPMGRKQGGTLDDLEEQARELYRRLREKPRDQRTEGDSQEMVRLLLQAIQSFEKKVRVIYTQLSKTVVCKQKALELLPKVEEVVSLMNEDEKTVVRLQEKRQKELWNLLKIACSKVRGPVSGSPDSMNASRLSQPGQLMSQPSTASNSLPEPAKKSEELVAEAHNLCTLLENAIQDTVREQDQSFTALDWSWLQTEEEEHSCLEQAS
# [9] = target: T3, Inhibitor of nuclear factor kappa-B kinase subunit beta (Homo sapiens); details: at 1 µM
# [10] = target: T4, Inhibitor of nuclear factor kappa-B kinase subunit epsilon (Homo sapiens) (UniProt Q14164); details: at 0.1 µM
# T4 sequence (whole entry): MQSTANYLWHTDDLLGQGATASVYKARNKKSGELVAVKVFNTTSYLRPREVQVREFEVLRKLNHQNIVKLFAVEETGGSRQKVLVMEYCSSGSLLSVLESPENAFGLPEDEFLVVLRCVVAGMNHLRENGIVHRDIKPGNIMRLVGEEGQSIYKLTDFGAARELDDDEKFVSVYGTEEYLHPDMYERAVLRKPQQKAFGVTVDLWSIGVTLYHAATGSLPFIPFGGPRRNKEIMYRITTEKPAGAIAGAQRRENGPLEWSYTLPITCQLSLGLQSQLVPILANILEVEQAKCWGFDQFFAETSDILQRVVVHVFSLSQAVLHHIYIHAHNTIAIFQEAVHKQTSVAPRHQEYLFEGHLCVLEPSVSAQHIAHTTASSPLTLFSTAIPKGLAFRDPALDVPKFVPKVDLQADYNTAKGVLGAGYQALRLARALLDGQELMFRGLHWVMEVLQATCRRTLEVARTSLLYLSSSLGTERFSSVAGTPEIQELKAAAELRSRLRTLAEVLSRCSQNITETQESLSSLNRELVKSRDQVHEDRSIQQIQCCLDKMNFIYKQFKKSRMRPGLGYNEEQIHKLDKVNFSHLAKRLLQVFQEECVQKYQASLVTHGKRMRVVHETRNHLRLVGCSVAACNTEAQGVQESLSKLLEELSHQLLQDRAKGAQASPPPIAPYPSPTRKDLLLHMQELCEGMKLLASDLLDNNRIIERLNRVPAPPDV
# [11] = target: T4, Inhibitor of nuclear factor kappa-B kinase subunit epsilon (Homo sapiens); details: at 1 µM
# [12] = target: T5, Serine/threonine-protein kinase Nek1 (Homo sapiens) (UniProt Q96PY6); details: at 0.1 µM
# T5 sequence (whole entry): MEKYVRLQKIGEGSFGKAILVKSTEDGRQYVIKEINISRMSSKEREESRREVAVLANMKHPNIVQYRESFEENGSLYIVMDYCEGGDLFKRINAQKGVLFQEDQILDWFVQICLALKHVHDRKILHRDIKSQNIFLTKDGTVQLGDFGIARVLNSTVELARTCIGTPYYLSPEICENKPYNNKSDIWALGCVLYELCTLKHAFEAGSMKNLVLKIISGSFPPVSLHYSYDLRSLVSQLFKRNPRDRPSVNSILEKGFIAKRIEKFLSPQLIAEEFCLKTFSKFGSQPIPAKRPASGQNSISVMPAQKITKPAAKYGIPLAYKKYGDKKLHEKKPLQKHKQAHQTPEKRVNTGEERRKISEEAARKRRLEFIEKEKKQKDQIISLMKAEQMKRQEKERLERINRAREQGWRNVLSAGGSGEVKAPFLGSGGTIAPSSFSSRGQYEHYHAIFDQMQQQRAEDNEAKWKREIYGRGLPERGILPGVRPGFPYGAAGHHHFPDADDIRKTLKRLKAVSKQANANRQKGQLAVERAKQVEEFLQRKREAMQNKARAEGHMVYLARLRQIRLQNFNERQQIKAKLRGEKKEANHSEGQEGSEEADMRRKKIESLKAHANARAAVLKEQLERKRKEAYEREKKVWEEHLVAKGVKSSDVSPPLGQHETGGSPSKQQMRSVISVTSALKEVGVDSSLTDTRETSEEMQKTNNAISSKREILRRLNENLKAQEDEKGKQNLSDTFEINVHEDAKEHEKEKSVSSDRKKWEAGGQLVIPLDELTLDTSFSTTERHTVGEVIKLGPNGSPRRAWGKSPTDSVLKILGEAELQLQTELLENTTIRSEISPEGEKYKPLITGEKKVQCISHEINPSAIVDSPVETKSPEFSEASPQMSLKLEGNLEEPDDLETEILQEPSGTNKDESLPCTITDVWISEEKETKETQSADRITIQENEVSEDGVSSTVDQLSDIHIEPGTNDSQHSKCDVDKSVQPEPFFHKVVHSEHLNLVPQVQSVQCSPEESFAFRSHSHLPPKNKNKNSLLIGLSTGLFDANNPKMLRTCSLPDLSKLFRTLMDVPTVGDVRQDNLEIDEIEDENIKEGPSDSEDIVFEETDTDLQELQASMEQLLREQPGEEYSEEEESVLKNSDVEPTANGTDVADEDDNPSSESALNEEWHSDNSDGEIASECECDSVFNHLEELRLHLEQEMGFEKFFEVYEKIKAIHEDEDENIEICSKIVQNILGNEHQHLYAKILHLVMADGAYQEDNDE
# [13] = target: T5, Serine/threonine-protein kinase Nek1 (Homo sapiens); details: at 1 µM
# [14] = target: T6, Serine/threonine-protein kinase Nek2 (Homo sapiens) (UniProt P51955); details: at 0.1 µM
# T6 sequence (whole entry): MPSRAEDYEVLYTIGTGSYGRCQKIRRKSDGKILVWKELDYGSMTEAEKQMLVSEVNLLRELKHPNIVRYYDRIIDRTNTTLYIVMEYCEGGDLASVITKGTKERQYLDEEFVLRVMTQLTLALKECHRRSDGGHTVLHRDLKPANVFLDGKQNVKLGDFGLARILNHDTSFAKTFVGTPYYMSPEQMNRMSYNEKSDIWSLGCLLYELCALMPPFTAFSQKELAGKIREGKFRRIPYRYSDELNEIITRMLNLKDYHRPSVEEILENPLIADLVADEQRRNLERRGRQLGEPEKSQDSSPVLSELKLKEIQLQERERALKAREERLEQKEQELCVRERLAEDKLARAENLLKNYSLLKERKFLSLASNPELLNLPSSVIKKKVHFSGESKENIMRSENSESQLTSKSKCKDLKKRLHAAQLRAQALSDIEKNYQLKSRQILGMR
# [15] = target: T6, Serine/threonine-protein kinase Nek2 (Homo sapiens); details: at 1 µM
# [16] = target: Serine/threonine-protein kinase Nek6 (Homo sapiens) (UniProt Q9HC98); details: at 0.1 µM
# Chain of Serine/threonine-protein kinase Nek6 (Homo sapiens) (Q9HC98 whole entry): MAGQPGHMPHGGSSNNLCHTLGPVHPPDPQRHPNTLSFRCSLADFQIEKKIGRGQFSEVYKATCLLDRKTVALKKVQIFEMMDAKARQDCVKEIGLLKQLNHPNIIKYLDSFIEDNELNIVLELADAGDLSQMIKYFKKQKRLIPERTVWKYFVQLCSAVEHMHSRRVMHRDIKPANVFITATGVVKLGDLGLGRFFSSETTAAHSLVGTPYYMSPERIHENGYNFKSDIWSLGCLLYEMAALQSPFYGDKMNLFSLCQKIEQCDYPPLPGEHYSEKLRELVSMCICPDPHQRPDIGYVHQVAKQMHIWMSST
# [17] = target: Serine/threonine-protein kinase Nek6 (Homo sapiens) (UniProt Q9HC98); details: at 1 µM
# [18] = target: Serine/threonine-protein kinase Nek7 (Homo sapiens) (UniProt Q8TDX7); details: at 0.1 µM
# Chain of Serine/threonine-protein kinase Nek7 (Homo sapiens) (Q8TDX7 whole entry, looked up): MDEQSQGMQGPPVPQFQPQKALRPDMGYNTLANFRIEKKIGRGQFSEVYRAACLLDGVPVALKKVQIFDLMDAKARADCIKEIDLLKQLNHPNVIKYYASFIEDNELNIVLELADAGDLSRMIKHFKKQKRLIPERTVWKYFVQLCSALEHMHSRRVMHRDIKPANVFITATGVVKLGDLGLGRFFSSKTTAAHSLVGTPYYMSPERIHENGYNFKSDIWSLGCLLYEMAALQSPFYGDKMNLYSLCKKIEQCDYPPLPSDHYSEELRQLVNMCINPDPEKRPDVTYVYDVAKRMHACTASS
# [19] = target: Serine/threonine-protein kinase Nek7 (Homo sapiens) (UniProt Q8TDX7); details: at 1 µM
# [20] = target: T7, Serine/threonine-protein kinase Nek9 (Homo sapiens) (UniProt Q8TD19); details: at 0.1 µM;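 further: reported value is the mean percent inhibition of NEK9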
# T7 sequence (whole entry): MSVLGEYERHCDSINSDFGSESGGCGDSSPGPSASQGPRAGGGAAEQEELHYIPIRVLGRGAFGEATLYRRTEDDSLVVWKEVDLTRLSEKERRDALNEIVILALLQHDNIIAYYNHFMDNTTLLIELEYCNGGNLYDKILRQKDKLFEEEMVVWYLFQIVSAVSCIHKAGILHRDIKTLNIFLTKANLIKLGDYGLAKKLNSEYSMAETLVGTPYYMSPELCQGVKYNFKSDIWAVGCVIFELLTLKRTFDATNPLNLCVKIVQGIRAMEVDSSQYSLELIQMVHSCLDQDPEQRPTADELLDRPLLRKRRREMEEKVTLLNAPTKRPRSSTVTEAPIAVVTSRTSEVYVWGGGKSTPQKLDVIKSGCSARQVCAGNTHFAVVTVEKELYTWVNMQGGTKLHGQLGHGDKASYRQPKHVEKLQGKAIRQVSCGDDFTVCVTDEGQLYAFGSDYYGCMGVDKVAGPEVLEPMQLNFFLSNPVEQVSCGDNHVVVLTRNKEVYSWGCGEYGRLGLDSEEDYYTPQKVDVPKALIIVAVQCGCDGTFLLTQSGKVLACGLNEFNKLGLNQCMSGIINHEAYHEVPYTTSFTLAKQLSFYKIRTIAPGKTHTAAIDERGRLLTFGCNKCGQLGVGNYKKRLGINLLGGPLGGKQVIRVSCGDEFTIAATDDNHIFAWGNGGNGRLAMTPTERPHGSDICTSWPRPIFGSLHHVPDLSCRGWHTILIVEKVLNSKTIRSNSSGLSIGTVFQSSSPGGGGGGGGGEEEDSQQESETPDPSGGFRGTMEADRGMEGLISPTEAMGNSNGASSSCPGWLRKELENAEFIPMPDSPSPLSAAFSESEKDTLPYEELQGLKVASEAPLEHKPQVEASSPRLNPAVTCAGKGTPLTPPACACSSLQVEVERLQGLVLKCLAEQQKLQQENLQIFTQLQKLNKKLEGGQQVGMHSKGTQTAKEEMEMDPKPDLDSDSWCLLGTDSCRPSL
# Chain of Sphingosine kinase 1 (Homo sapiens) (Q9NYA1 whole entry): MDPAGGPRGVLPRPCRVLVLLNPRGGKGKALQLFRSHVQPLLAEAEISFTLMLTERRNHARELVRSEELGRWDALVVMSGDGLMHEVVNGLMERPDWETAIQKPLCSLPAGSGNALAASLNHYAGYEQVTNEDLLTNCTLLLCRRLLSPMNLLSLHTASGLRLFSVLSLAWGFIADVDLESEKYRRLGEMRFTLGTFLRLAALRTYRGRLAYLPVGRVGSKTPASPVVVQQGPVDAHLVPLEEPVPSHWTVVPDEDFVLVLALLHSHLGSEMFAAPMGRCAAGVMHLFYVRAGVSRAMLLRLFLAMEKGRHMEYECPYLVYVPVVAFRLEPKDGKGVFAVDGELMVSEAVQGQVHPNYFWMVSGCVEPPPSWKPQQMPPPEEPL
smiles,measurement,setting,value
O=C1Nc2ccc(C(=O)c3ccco3)cc2C1=Cc1cc(Cl)c(O)c(Cl)c1,inhibition,[1],-1.68%
same,inhibition,[2],1.43%
same,inhibition,[3],1.2%
same,inhibition,[4],18%
same,inhibition,[5],55.2%
same,inhibition,[6],2.59%
same,inhibition,[7],8.32%
same,inhibition,[8],5.21%
same,inhibition,[9],2.45%
same,inhibition,[10],24.9%
same,inhibition,[11],52%
same,inhibition,[12],1.66%
same,inhibition,[13],6.79%
same,inhibition,[14],5.56%
same,inhibition,[15],3.76%
same,inhibition,[16],-0.24%
same,inhibition,[17],0.61%
same,inhibition,[18],3.27%
same,inhibition,[19],3.97%
same,inhibition,[20],6.51%
